Laboratory results from the supplement of paper PMC11732987, “Enantioselective OTUD7B fragment discovery through chemoproteomics screening and high-throughput optimisation” (Communications Chemistry, 2025).
Values without a mark were called inactive.

These compounds were tested against T1, USP38 (UniProt Q8NB14) (assay: log2 ratio of Biotin-Ahx-Ub-VS probe labelling (compound/DMSO); higher = less target engagement, active = hit call of the paper (q ≤ 0.05, log2 ratio ≤ -1)). Conditions: compound concentration: 50uM; treatment time: 3 h.
T1 sequence (whole entry): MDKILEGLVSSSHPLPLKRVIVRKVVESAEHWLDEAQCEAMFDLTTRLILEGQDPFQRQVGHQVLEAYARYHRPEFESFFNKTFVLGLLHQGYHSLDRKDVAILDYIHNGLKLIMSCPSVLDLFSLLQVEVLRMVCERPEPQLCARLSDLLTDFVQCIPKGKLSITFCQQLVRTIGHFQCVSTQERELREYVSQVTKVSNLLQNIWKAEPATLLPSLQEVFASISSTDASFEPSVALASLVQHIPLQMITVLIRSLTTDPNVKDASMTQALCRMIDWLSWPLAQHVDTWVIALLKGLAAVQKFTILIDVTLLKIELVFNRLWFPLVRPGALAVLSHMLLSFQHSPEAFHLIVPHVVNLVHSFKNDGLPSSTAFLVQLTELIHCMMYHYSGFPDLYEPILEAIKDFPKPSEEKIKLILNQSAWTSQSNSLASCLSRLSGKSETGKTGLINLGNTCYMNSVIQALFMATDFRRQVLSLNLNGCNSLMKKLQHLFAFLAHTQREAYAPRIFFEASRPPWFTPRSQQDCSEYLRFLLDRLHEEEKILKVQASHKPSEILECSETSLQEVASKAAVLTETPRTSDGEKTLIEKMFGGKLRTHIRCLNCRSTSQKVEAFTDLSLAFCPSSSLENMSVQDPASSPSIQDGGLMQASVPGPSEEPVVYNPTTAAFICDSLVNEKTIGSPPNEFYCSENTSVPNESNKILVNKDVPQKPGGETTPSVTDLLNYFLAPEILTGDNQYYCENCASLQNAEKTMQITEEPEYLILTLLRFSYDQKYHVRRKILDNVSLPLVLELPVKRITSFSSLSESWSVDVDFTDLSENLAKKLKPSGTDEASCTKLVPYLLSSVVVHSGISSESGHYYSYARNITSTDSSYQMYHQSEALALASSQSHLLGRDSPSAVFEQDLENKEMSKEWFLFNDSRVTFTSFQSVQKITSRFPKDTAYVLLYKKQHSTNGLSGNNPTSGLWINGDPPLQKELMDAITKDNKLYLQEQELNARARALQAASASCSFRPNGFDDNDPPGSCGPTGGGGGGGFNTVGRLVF
Experimental: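 Round 2 competitive ABPP in HEK293T lysate. Purified HTC-D2B compounds were tested at 50 and 200 µM for 3 h, followed by Biotin-Ahx-Ub-VS enrichment and diaPASEF LC-MS/MS. Values are the average log2 ratio (compound/DMSO) from an unpaired t-test (n=3 treated, n=26 DMSO).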

Structure (SMILES)	log2 ratio of Biotin-Ahx-Ub-VS probe labelling
COc1ccc(CN(C)C(=O)CCl)cc1	0.023
CCC1c2cc(Cl)c(OC)cc2CCN1C(=O)CCl (stereo unspecified)	0.207
O=C(CCl)N1Cc2sccc2C(O)C1 (stereo unspecified)	0.173
O=C(CCl)NC1CCCc2ccccc21 (stereo unspecified)	0.0146
O=C(CCl)N1CCc2nc(-c3ccccc3)ncc2C1	0.272
O=C(CCl)N1CCc2scc(Br)c2C1	0.0294
Cc1ccccc1COc1cccc(CN(C)C(=O)CCl)c1	-0.192
CN(Cc1cccc(Br)c1)C(=O)CCl	0.171
O=C(CCl)NC(c1cccs1)C1CCCC1 (stereo unspecified)	0.192
O=C(CCl)N1CCc2nocc2C1	-0.0321
O=C(CCl)NC1CCOc2ccc(Cl)cc21 (stereo unspecified)	0.126
COc1cccc(CN(CCCc2ccccc2)C(=O)CCl)c1	-0.105
O=C(CCl)N[C@H]1CCCc2ccccc21	0.0645
Cl.Cl.O=C(CCl)N1CCc2nc(N3CCN(c4ccc(F)cc4)CC3)ncc2C1	0.202
O=C(CCl)N1CCc2cc(Cl)c(Cl)cc2C1	0.253
CCCC1c2cc(OC)c(OC)cc2CCN1C(=O)CCl (stereo unspecified)	-0.184
CN(Cc1ccccc1)C(=O)CCl	-0.0215
O=C(CCl)NC1CCSc2ccccc21 (stereo unspecified)	0.05

Same assay, conditions: compound concentration: 200uM; treatment time: 3 h

Structure (SMILES)	log2 ratio of Biotin-Ahx-Ub-VS probe labelling
COc1ccc(CN(C)C(=O)CCl)cc1	-0.826
CCC1c2cc(Cl)c(OC)cc2CCN1C(=O)CCl (stereo unspecified)	-0.934
O=C(CCl)N1Cc2sccc2C(O)C1 (stereo unspecified)	-0.212
O=C(CCl)NC1CCCc2ccccc21 (stereo unspecified)	-0.162
O=C(CCl)N1CCc2nc(-c3ccccc3)ncc2C1	-0.407
O=C(CCl)N1CCc2scc(Br)c2C1	-0.844
Cc1ccccc1COc1cccc(CN(C)C(=O)CCl)c1	-0.383
CN(Cc1cccc(Br)c1)C(=O)CCl	-0.322
O=C(CCl)NC(c1cccs1)C1CCCC1 (stereo unspecified)	-0.22
O=C(CCl)N1CCc2nocc2C1	-0.473
O=C(CCl)NC1CCOc2ccc(Cl)cc21 (stereo unspecified)	-0.261
COc1cccc(CN(CCCc2ccccc2)C(=O)CCl)c1	-0.679
O=C(CCl)N[C@H]1CCCc2ccccc21	-0.252
Cl.Cl.O=C(CCl)N1CCc2nc(N3CCN(c4ccc(F)cc4)CC3)ncc2C1	-0.918
O=C(CCl)N1CCc2cc(Cl)c(Cl)cc2C1	-0.962
CCCC1c2cc(OC)c(OC)cc2CCN1C(=O)CCl (stereo unspecified)	-0.48
CN(Cc1ccccc1)C(=O)CCl	-0.641
O=C(CCl)NC1CCSc2ccccc21 (stereo unspecified)	-0.3
